About 570 (0.26%) of roughly 220,000 compounds were called active. The sample holds actives, similar compounds and a random draw of the others, so the mix is not that of the screen. Cut-off read from the data, not from the text of the source: active = inhibition above about 29%; inactive = the rest.
These molecules were tested against Sphingosine 1-phosphate receptor 4 (Homo sapiens) (UniProt O95977) (assay: S1P4 receptor antagonists, primary screen, cell-based (AID 1510;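 note: 0% = wells stimulated with agonist and 100% = vehicle wells without agonist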)). Details: S1P4-expressing cells, antagonist mode, reporter read-out; at 4.98 µM; active compounds read high.
Chain of Sphingosine 1-phosphate receptor 4 (Homo sapiens) (O95977 whole entry, looked up): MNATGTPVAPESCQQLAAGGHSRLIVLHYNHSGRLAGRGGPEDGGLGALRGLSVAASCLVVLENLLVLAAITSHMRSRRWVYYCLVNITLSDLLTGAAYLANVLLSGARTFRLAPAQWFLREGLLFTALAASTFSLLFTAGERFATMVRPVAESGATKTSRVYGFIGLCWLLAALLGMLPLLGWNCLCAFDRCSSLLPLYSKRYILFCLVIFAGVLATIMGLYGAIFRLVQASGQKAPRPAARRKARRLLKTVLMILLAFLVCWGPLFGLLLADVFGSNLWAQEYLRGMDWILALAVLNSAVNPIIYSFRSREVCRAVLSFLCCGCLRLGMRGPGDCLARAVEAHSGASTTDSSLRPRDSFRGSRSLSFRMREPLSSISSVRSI
`CCOc1ccc(S(=O)(=O)Nc2ccncc2)c(C)c1C` was tested, and the inhibition was 8.19% (inactive).
`CCCc1nc2c(C)cc(-c3nc4ccccc4n3C)cc2n1Cc1ccc(-c2ccccc2C(=O)O)cc1` was tested, and the inhibition was -1.52% (inactive).
With `CCOc1ccc(C(=O)Nc2cccc(-c3ccc4nncn4n3)c2)cc1` the inhibition was 0.94% (inactive).
For `O=C(CC(=O)Nc1ccc(Cl)c(Cl)c1)N/N=C/c1ccc(O)cc1`, the inhibition was -17.9% (inactive).
`CCN(CCNC(=O)C1=C(C)C(=O)OC12CCC(C)CC2)c1ccccc1` (stereo not drawn) was tested, and the inhibition was 7.01% (inactive).
For `Cc1ccc(CCC(=O)Nc2ncc(Cc3cc(Cl)ccc3Cl)s2)o1`, the inhibition was -6.95% (inactive).
In the case of `Cc1ccc(NC(=O)OCc2cncs2)cc1`, the inhibition is reported as 6.88% (inactive).
With `Cc1ccc(SC(CC(=O)c2ccc(C(C)(C)C)cc2)C(=O)O)cc1` (stereo not drawn) the inhibition was 26% (inactive).
For `CCC(C)(C)NC(=O)C(c1ccc(O)cc1)N(C(=O)Cn1nnc2ccccc21)c1ccc(NC(C)=O)cc1` (stereo not drawn), the inhibition was -9.34% (inactive).
For `CSc1cccc(NC(=O)C2CCCN2S(=O)(=O)c2ccc3c(c2)CCC(=O)N3)c1` (stereo not drawn), the inhibition was -15% (inactive).
For `Brc1ccc(-c2nn[nH]n2)cc1`, the inhibition was 11.9% (inactive).
For `CC(=O)Nc1nonc1-c1nc2ccccc2n1Cc1ccccn1`, the inhibition was -6.67% (inactive).
For `O=C(Nc1ccc(F)cc1)N1CCN(c2ccc(F)cc2)CC1`, the inhibition was -44% (inactive).
For `COc1ccc2ccccc2c1CNc1nnnn1C`, the inhibition was 6.29% (inactive).
In the case of `Cc1ccc(Oc2cc(NC(=O)CCCn3nc(C)c([N+](=O)[O-])c3C)cc([N+](=O)[O-])c2)cc1`, the inhibition is reported as -12.2% (inactive).
In the case of `O=C(O)/C=C/c1ccc2c(c1)OCCO2`, the inhibition is reported as -7.83% (inactive).
`NC(=O)N/N=C\c1cccs1` was tested, and the inhibition was -18.6% (inactive).
`CCNC(=O)NNC(=O)C1CC(c2cccs2)=NO1` (stereo not drawn) was tested, and the inhibition was -2.29% (inactive).
With `O=C(Nc1ccccc1)N1CCN(C2c3ccccc3-c3ccccc32)CC1` the inhibition was -2.81% (inactive).
For `Cc1cc(C)cc(Oc2nc3c(C)cccn3c(=O)c2/C=C(\C#N)C(=O)NC2CCS(=O)(=O)C2)c1` (stereo not drawn), the inhibition was -10.8% (inactive).
`O=C(O)C1CC=CCC1C(=O)Nc1ccccc1C(=O)N1CCN(c2ccccc2)CC1` (stereo not drawn) was tested, and the inhibition was -6.52% (inactive).
`Cc1csc(CN(C)C(=O)CC2C(=O)NCCN2CC(C)(C)C)n1` (stereo not drawn) was tested, and the inhibition was 2.01% (inactive).
For `Cc1ccc2cc(/C=N/Nc3ccc(C(=O)O)cc3)c(Cl)nc2c1`, the inhibition was 4.36% (inactive).
In the case of `O=C(CN1CCCCC1)Nc1ccccc1Cl`, the inhibition is reported as -3.07% (inactive).
In the case of `O=c1c2cc(-c3ccccc3)sc2nc2n1N=C(c1cccs1)CS2`, the inhibition is reported as -3.31% (inactive).
With `CC(=O)N1CCN(S(=O)(=O)c2c(F)cc(F)c(Cl)c2F)CC1` the inhibition was 6.68% (inactive).
`O=C(NCc1ccc2c(c1)OCO2)c1ccc2c(c1)C(=O)N(CC1CCCO1)C2=O` (stereo not drawn) was tested, and the inhibition was 4.48% (inactive).
In the case of `CC(C)C(C)(C#N)NC(=O)CSc1nncn1-c1ccccc1` (stereo not drawn), the inhibition is reported as -9.99% (inactive).
In the case of `CN(C)CCNC(=O)Cc1ccc([N+](=O)[O-])cc1`, the inhibition is reported as -16% (inactive).
`CN(C(=O)CSc1nnc(Nc2ccccc2)s1)C1CCS(=O)(=O)C1` (stereo not drawn) was tested, and the inhibition was -10.1% (inactive).
For `CNc1ccc(SC#N)cc1`, the inhibition was 30.8% (active).
`O=C(NCCOCc1ccc(Cl)cc1)c1ncn[nH]1` was tested, and the inhibition was -4.23% (inactive).
In the case of `O=C(NCCCc1ccccc1)C1CCC(CNc2c(N3CCCCC3)c(=O)c2=O)CC1` (stereo not drawn), the inhibition is reported as 0.07% (inactive).
With `COc1ccc(NC(=S)Nc2ccccc2Cl)cn1` the inhibition was -10.6% (inactive).
`COc1cc(C(=O)N2C(=O)c3cccc(N)c3C2=O)cc(OC)c1OC` was tested, and the inhibition was 6.71% (inactive).
For `O=C(CCN1C(=O)C2C3C=CC(C3)C2C1=O)Oc1ccc2ccccc2c1` (stereo not drawn), the inhibition was 0.5% (inactive).
For `COc1ccc(/C=N/NC(=O)Nc2ccc3nsnc3c2)c(OC)c1`, the inhibition was 9.36% (inactive).
For `O=S(=O)(NCCc1ccc(F)cc1)c1cccc2cccnc12`, the inhibition was -18.1% (inactive).
`CCOC(=O)C(C(=O)OCC)C(C#N)c1ccccc1` (stereo not drawn) was tested, and the inhibition was -19.7% (inactive).
`Cc1ccc(C2CCN(C(=S)Nc3cccc(Cl)c3)C2)cc1` (stereo not drawn) was tested, and the inhibition was 3.99% (inactive).
For `Cc1nn(-c2ccccc2)c(C)c1NC(=O)CCl`, the inhibition was -19.8% (inactive).
With `O=C(CO/N=C/c1ccccc1O)NNC(=O)c1ccccc1Cl` the inhibition was -12.4% (inactive).
`CC(C)NC(=O)NCCCCCCS(C)=O` (stereo not drawn) was tested, and the inhibition was -8.38% (inactive).
For `CCCCCC1CCC(c2nnc(SCC(C)=O)o2)CC1` (stereo not drawn), the inhibition was -13.8% (inactive).
For `Cc1nc2ccccc2n1CC(=O)N/N=C/c1cccs1`, the inhibition was -34.3% (inactive).
`C=CS(=O)c1sc(Cl)c(N2CCOCC2)c1[N+](=O)[O-]` (stereo not drawn) was tested, and the inhibition was 46.3% (active).
For `O=C(CSc1ncn[nH]1)Nc1nc(-c2cccc([N+](=O)[O-])c2)cs1`, the inhibition was 0.29% (inactive).
With `COc1ccc2c(c1OC)C(=O)OC2Nc1nc(-c2ccccc2)cs1` (stereo not drawn) the inhibition was 22.8% (inactive).
With `COc1ccccc1CNC(=O)Cn1c(=O)oc2cc(Cl)ccc21` the inhibition was 0.8% (inactive).
In the case of `C/C(=N\NC(=O)c1nc(C)cc(C)n1)c1ccccc1`, the inhibition is reported as 4.33% (inactive).
With `CS(=O)(=O)c1ccc(Cl)c(NC(=O)Nc2ccccc2)c1` the inhibition was 17.2% (inactive).
With `O=C(O)CCC(=O)Nc1nc2ccc([N+](=O)[O-])cc2s1` the inhibition was -2.95% (inactive).
For `CCOc1ncccc1C(=O)N(C)CC(=O)Nc1ccc(F)cc1`, the inhibition was -7.65% (inactive).
For `CC1CC2=C(CC1/C=N/NC(N)=S)C(C)(C)CCC2` (stereo not drawn), the inhibition was 29.9% (active).
In the case of `CCn1cc(-c2cc(C(=O)O)on2)c(C)n1`, the inhibition is reported as -15.2% (inactive).
In the case of `O=C(COC(=O)c1cc([N+](=O)[O-])ccc1NCc1ccccc1)NC1CCCCC1`, the inhibition is reported as -5.39% (inactive).
In the case of `C=CCOCCN(C)C1=NS(=O)(=O)c2ccccc21`, the inhibition is reported as -5.99% (inactive).
In the case of `O=C(Nc1ccccc1)OCc1cc(-c2ccc(Cl)cc2)on1`, the inhibition is reported as -6.25% (inactive).
In the case of `CCOC(=O)/C=C/C(=O)OCC(=O)NC(c1ccccc1)c1ccccc1`, the inhibition is reported as 36.3% (active).
For `CC1CCCC(NC(=O)c2cccc(N3CCCC3=O)c2)C1C` (stereo not drawn), the inhibition was -7.04% (inactive).
For `CN(C)c1ccc(/C=C/C(=O)c2ccc(C(C)(C)C)cc2)cc1[N+](=O)[O-]`, the inhibition was -10.1% (inactive).
`FC(F)(F)c1cccc(-c2nc(COc3ccc(Cl)cc3Cl)no2)c1` was tested, and the inhibition was -7.31% (inactive).
In the case of `COc1ccc(N2CCC(CNC(=S)Nc3c(C)cccc3C)C2)cc1` (stereo not drawn), the inhibition is reported as 4.09% (inactive).
With `O=C(Nc1nnc(CCN2CCCCC2)s1)c1cccc(Cl)c1` the inhibition was 6.03% (inactive).
In the case of `CN(C)c1ccc(/C=C/C(=O)c2ccc(O)cc2)cc1[N+](=O)[O-]`, the inhibition is reported as 6.74% (inactive).
`Cc1ccc2c(c1)C1CN(C)CCC1N2C(=S)Nc1ccc(Cl)cc1Cl` (stereo not drawn) was tested, and the inhibition was -21% (inactive).
In the case of `Cn1c(N)c(C(=O)COC(=O)c2cnc(Cl)c(Cl)c2)c(=O)n(C)c1=O`, the inhibition is reported as -6.76% (inactive).
In the case of `O=C(NCCOc1ccccc1Cl)C(=O)Nc1ccccc1`, the inhibition is reported as -2.25% (inactive).
In the case of `CC(=O)Nc1ccc(S(=O)(=O)N2CCN(c3ccc([N+](=O)[O-])c(NCCN4CCOCC4)c3)CC2)cc1`, the inhibition is reported as -3.22% (inactive).
In the case of `O=C1C=C(c2ccc(Cl)cc2)C(=O)N1Nc1ccccc1`, the inhibition is reported as 34.7% (active).
For `CC(C)(C)C(=O)NCCCNc1ccc([N+](=O)[O-])cc1`, the inhibition was 4.36% (inactive).
With `CCOC(=O)c1sc(NC(=O)CSc2nc(O)c(Cc3ccccc3)c(=O)[nH]2)nc1C` the inhibition was -8.89% (inactive).
In the case of `Cc1cc(C)cc(OCC(=O)O/N=C(\N)Cc2ccc([N+](=O)[O-])cc2)c1`, the inhibition is reported as -5.5% (inactive).
In the case of `CC(C)(C)c1ccc(/C=C2\Oc3c(ccc(O)c3CN3CCN(CCO)CC3)C2=O)cc1`, the inhibition is reported as 12.8% (inactive).
With `CC(C)NC(=S)N1CCN(S(C)(=O)=O)CC1` the inhibition was -10.4% (inactive).
In the case of `Cc1cc(=O)n2[nH]c(-c3sccc3-n3c(C)ccc3C)cc2n1`, the inhibition is reported as -27% (inactive).
In the case of `CCCCCCCC(=O)NC(Nc1ccccc1OC)C(Cl)(Cl)Cl` (stereo not drawn), the inhibition is reported as 8.46% (inactive).
With `O=C(CSc1cccc[n+]1[O-])NCCCc1ccccc1` the inhibition was 14.6% (inactive).
With `C/C(=N\Nc1ccc([N+](=O)[O-])cc1)c1ccc(-n2nncc2C(C)(C)C)cc1` the inhibition was -11.5% (inactive).
In the case of `Cc1cccc(NC(=O)c2ccc([N+](=O)[O-])o2)c1`, the inhibition is reported as 47.9% (active).
`CCNC(=O)COC(=O)CCNC(=O)c1cccc(C)c1` was tested, and the inhibition was -16.4% (inactive).
With `Nc1nnc(SCC(=O)Nc2ccc3nc(SCC(=O)Nc4ccccc4)sc3c2)s1` the inhibition was -10.8% (inactive).
For `O=C(O)c1ccn(COc2ccc(Br)cc2)n1`, the inhibition was 3.75% (inactive).
`CC(C)c1ccc(N2CCN(C(=O)c3ccccc3NC(=O)/C=C(\C(=O)O)c3ccccc3)CC2)cc1` was tested, and the inhibition was 96% (active).
`Cc1cccc(N2CCN(C(=O)c3ccccc3NC(=O)C3CCCCC3C(=O)O)CC2)c1` (stereo not drawn) was tested, and the inhibition was -7.71% (inactive).
`O=C(Cc1ccc(-c2ccccc2)cc1)NC(c1ccccc1)c1ccccc1` was tested, and the inhibition was -5.23% (inactive).
`Cc1ccc(OCCOCCOc2ccc(Br)cc2/C=N\NC(=O)c2ccncc2)cc1` was tested, and the inhibition was -17.4% (inactive).
With `CCOc1ccc2nc(C(=O)N3CCCC(C)C3)sc2c1` (stereo not drawn) the inhibition was 14.6% (inactive).
In the case of `O=C(NNC(=S)Nc1ccc(Br)cc1Cl)c1ccco1`, the inhibition is reported as -12.4% (inactive).
For `CC1CC(C)CN(S(=O)(=O)c2cccc(C(=O)N3C(=O)c4cccc(N)c4C3=O)c2)C1` (stereo not drawn), the inhibition was 37.9% (active).
`COc1ccc(-c2csc(NC3OC(=O)c4ccccc43)n2)cc1` (stereo not drawn) was tested, and the inhibition was 30.9% (active).
For `COc1cccc(NC(=O)c2nn(-c3ccc(OC)cc3OC)c(=O)c3ccccc23)c1`, the inhibition was -8.83% (inactive).
For `CC(C(=O)NC1CCCC1)N(c1ccc(Oc2ccccc2)cc1)S(C)(=O)=O` (stereo not drawn), the inhibition was -5.41% (inactive).
For `O=c1c2cc3c(=O)n(CC4CCCO4)c(=O)c3cc2c(=O)n1CC1CCCO1` (stereo not drawn), the inhibition was 1.15% (inactive).
With `CCCCCC(O)c1cccc(OCc2ccc3ccccc3n2)c1` (stereo not drawn) the inhibition was -14.6% (inactive).
For `CC(C)N(C(=O)c1ccc(-c2ccccc2F)cc1)C(C)C`, the inhibition was 26.9% (inactive).
With `O=C(Nc1ccccc1Cc1ccccc1)c1ccc2c(c1)SC1=NS(=O)(=O)CCN12` the inhibition was -10.9% (inactive).
For `COc1ccc(NC(=O)c2cn(-c3ccccc3)nc2SC)cc1`, the inhibition was -1.4% (inactive).
For `CCc1ccc2ncc(C(=O)c3ccccc3)c(N3CCOCC3)c2c1`, the inhibition was -14.8% (inactive).
For `Cc1cccc(NC(=S)NC(=O)c2ccc(Br)o2)c1`, the inhibition was -1.45% (inactive).
For `CC(=O)Nc1ccc(S(=O)(=O)NC2(C(F)(F)F)C(=O)Nc3c2c(=O)[nH]c(=O)n3Cc2ccccc2)cc1` (stereo not drawn), the inhibition was -16.6% (inactive).
In the case of `Cc1cc2oc(C(=O)Nc3c(C)n(C)n(-c4ccccc4)c3=O)c(C)c2cc1Cl`, the inhibition is reported as 29.2% (active).
`COc1ccc(C)c(Cn2c(-c3nonc3N)nc3ccccc32)c1` was tested, and the inhibition was -20.7% (inactive).
